Rce1 inhib – blocks yeast Ras-converting enzyme; yeast membranes, quenched prenylated peptide cleavage fluorescence; 0.27% of 290,000 active; calls only; Q03530;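 active = fall in fluorescence gain of 50% or more versus controls, with final raw signal at or below 3038400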;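 note: plate controls were neutral control wells for no effect and wells lacking membranes for full effect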
Target sequence (Q03530 whole entry, looked up): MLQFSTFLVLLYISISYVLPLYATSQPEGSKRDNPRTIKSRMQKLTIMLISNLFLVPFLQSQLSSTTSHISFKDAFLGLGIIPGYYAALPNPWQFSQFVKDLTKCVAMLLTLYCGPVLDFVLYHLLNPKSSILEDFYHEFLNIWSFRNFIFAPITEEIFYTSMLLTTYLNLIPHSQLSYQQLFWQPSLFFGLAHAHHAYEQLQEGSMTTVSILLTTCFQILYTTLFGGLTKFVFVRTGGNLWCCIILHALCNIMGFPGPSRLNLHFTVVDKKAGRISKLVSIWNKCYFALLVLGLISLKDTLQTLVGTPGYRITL
PfHsp90 set2 – reduces growth (ATP signal) of yeast expressing P. falciparum Hsp90 | inhibition, % at 9.4 µM | S. cerevisiae expressing PfHsp90, BacTiter-Glo ATP, 48 h; yeast lacking PDR1 and PDR3 efflux regulators | 0.32% of 310,000 active;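 active = every replicate shows inhibition above about 80%, whatever the replicate mean, limit read from the data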;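 note: 0% = DMSO neutral controls and 100% = 20 µM radicicol positive controls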
tim10-1 inh – inhibits growth of tim10-1 mutant yeast; 2.2% of 330,000 active; S. cerevisiae tim10-1 ts strain growth, BacTiter-Glo, 24 h; AID 463190; inhibition, % at 20 µM;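 active = inhibition of at least 40%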;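 note: mutant grown at 25 °C; 0% = DMSO wells with yeast and 100% = wells holding no yeast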
tim23-1 inh – tim23-1 yeast growth inhibition; inhibition, % at 20 µM; S. cerevisiae tim23-1 growth, BacTiter-Glo luminescence, 24 h; 1.3% of 330,000 active; AID 463212;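 active = growth inhibition of the mutant yeast at or above 50%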;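 note: temperature-sensitive mutant grown at 25 °C; plate controls were DMSO-treated mutant yeast for no effect and medium wells lacking yeast for full effect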
TIM10 inh – growth inhibitors of TIM10 yeast strain. S. cerevisiae TIM10 strain growth, BacTiter-Glo luminescence, 24 h. inhibition, % at 10 µM. 1.4% of 330,000 active;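 active = inhibition of 40% or more at the single tested concentration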;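 note: wild-type TIM10 isogenic control strain grown at permissive 25 °C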
tim10-1 confirm – confirmation of tim10-1 mutant yeast growth inhibitors; shares compounds with tim10-1 inh; AID 463213; 56% of 7,400 active; inhibition, % at 20 µM; S. cerevisiae tim10-1 ts strain growth, BacTiter-Glo, 24 h;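 active = inhibition of yeast growth at or above a set limit in either of two repeat tests at 20 µM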;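 note: tim10-1 mutant grown at permissive 25 °C to find synthetic lethal compounds; 0% = DMSO yeast wells and 100% = medium wells without yeast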
* marks the source's active call; other numbers are inactive results; i = inactive; . = not tested or not shown. The list is not random: actives were taken first. Their share in the collection is about 3.7%.

SMILES	Rce1 inhib	PfHsp90 set2	tim10-1 inh	tim23-1 inh	TIM10 inh	tim10-1 confirm
Cc1ccc(-c2nnn(CC(=O)N(c3ccccc3F)C(C(=O)NCC3CCCO3)c3c[nH]c4ccccc34)n2)cc1 (configuration not stated)	i	8	27	11	8	.
CC(C)c1ccc(NC(=S)Nc2ccc3cn[nH]c3c2)cc1	i	-18	43*	27	28	20
CC(C)=CCC/C(C)=C/CNC(=O)C[C@H]1C[C@H](C(=O)N2CCCCC2)[C@@]2(CCc3ccccc3)c3[nH]c4cc(CCC(=O)N(C)C)ccc4c3CCN2C1=O	.	-27	11	27	-9	.
Cn1cc(Br)c(C(=O)Nc2sc3c(c2C#N)CCC3)n1	i	.	27	29	31	.
CCCc1sc(N)nc1-c1ccc(Cl)cc1	i	-33	43*	13	18	20
CC(NC(=O)Nc1cccc(Cl)c1)C(c1cccs1)N1CCCC1 (configuration not stated)	i	21	4	-1	4	.
COc1ccc(N(CC(=O)N/N=C/c2ccc3c(c2)OCO3)S(=O)(=O)c2ccccc2)cc1	i	.	6	-6	-13	.
CCCNC(C)C(=O)Nc1c(C)csc1C(=O)OC (configuration not stated)	.	9	8	9	1	.
OC[C@@H]1[C@@H](c2ccccc2)C(c2ccccc2)=NN1c1ccccc1	.	18	18	46	14	.
COc1cccc(CN2C(=O)[C@H]3Cc4c([nH]c5ccccc45)C(C)(C)N3C2=O)c1	i	9	45*	31	35	30
O=C(OCCOc1cccc(Cl)c1)C1CCN(S(=O)(=O)c2ccccc2)CC1	i	-17	44*	38	9	25
S=c1[nH]nc(COc2ccccc2)n1/N=C/c1cccs1	i	15	42*	43	33	13
CCn1c(O)c(C=NCc2ccccc2)sc1=S	i	7	15	14	16	.
O=C(CO/N=C/c1cccc([N+](=O)[O-])c1)Nc1ccc2ccccc2c1	i	31	45*	16	9	24
CCn1cc(/C=C(\NC(=O)c2ccccc2)C(=O)NCCCN2CCOCC2)c2ccccc21	i	-10	-2	-7	4	.
O=C(NC(=S)NC1C2CC3CC(C2)CC1C3)C12CC3CC(CC(C3)C1)C2 (configuration not stated)	i	-20	46*	35	39	15
COc1cc(-c2nc3cc(C)ccn3c2NC2CCCCC2)ccc1-c1ccc(C(C)=O)cc1	i	-1	40*	35	30	24
CCc1ccc2[nH]c(=O)c(C3C(C#N)=C(N)Oc4c3ccc3cccnc43)cc2c1 (configuration not stated)	i	-11	41*	36	25	12
O=C(Nc1ccccn1)c1csc2c1CCCC2	i	8	44*	14	21	17
CCOc1ccc2nc(SC3CC(=O)N(c4ccc(OC)cc4OC)C3=O)sc2c1 (configuration not stated)	i	-24	44*	34	36	43*
CCN1C(=O)C2(C(C#N)=C(N)Oc3c2c(C)nn3-c2ccccc2)c2ccccc21 (configuration not stated)	i	.	64*	39	33	62*
CC(=O)Oc1ccc2c3c(c(=O)oc2c1)CCCC3	i	-2	-21	11	-2	.
CC(Sc1nnc(-c2ccccc2F)n1C)C(=O)NC1CCCCC1 (configuration not stated)	.	26	11	19	4	.
O=C(NN1C(=O)c2ccccc2C1=O)C1CCCCC1	i	-3	5	11	0	.
COc1ccc(OC)c(-c2cc(C3CCN(C(=O)OC(C)(C)C)CC3)[nH]n2)c1	i	15	40	19	9	6
SMILES	Rce1 inhib	PfHsp90 set2	tim10-1 inh	tim23-1 inh	TIM10 inh	tim10-1 confirm
S=C1NCCOCCNC(=S)NCCOCCOCCN1	.	1	17	0	4	.
Cn1c(=O)c2c(nc(Oc3ccc(-c4ccccc4)cc3)n2C)n(C)c1=O	i	-5	40*	14	19	5
CC(=O)N1C(=O)CC(C)N(C(C)=O)c2ccc([N+](=O)[O-])cc21 (configuration not stated)	i	-9	-15	3	-2	.
COC(=O)c1cn(C(=O)c2ccc(OC)cc2)c2ccccc12	.	-9	42*	42	12	18
Cc1ccc(-n2c(SCC(=O)OC(C)C)nnc2-c2ccccn2)cc1	i	1	42*	36	30	35*
COc1cccc(NC(=O)C2CCC(CNS(=O)(=O)c3cccs3)CC2)c1 (configuration not stated)	i	2	0	8	-2	.
Cc1ccc(NC(=S)NC(=O)C2CCC2)cc1C	i	12	27	48	29	.
O=C(CN1CCN(S(=O)(=O)c2ccc(Cl)cc2)CC1)Nc1ccc2c(c1)CCC2	i	-7	50*	44	22	40*
O=C(NCC1CCCO1)c1ccc2c(c1)N(Cc1ccccc1)CCS2 (configuration not stated)	i	4	41*	40	12	14
COc1ccc(NC(C)(C)c2nnnn2-c2c(C)cccc2C)cc1	i	-3	40*	38	23	32*
Clc1ccc2c(c1)c1ccccc1n2CN1CCOCC1	i	7	54*	40	23	25
CCOc1ccc(S(=O)(=O)N2CCc3ccccc3C2)cc1	i	3	14	27	-5	.
COC(=O)c1cnn(-c2ccc(Cl)cc2)c1/C=N/NC(N)=S	i	8	10	5	16	.
COc1cc(NC(=O)C(=O)NCCN2CCNCC2)c(OC)cc1Cl	i	-51	-2	-4	-6	.
Brc1ccc(/C=N/Nc2ccc3ccccc3n2)cc1	i	2	48*	35	16	14
CCCc1cc(C(=O)Cc2ccc(C(=O)OCC)o2)c(O)cc1O	i	-15	45*	16	14	15
O=C(CSc1nnc(CNC(=O)c2ccccc2F)o1)Nc1cccc(C(F)(F)F)c1	i	9	12	8	-18	.
Cc1cc(C)c(S(=O)(=O)N2CCN(C(=O)C3COc4ccccc4O3)CC2)c(C)c1 (configuration not stated)	.	-14	40*	44	21	28
COC(=O)c1ccc(C(=O)N(C)C2CCCN(Cc3ccccc3F)C2)nc1 (configuration not stated)	i	17	-2	0	-2	.
COCCN(Cc1cc2cc(C)ccc2[nH]c1=O)S(=O)(=O)c1ccc(Cl)cc1	i	-30	17	6	20	.
CC(C)Cc1nc2oc3c(NCC4CCCO4)ncnc3c2c2c1CCC2 (configuration not stated)	i	26	45*	24	25	27
CN(Cc1ccon1)C(=O)C1CCC(=O)N(Cc2ccc(Cl)cc2)C1 (configuration not stated)	i	2	1	0	8	.
CCOc1ccc(CCNC(=O)C(C)N2C(=O)CC(C)(C)Sc3ccccc32)cc1 (configuration not stated)	i	10	42*	39	12	25
COc1ccc(Cc2n[nH]c(=S)n2NC(=O)Nc2ccc(Cl)c(Cl)c2)cc1	i	-93	43*	18	31	64*
